Test results from ChEMBL document CHEMBL4513141, “CO-ADD screening of NIH (USA) - Clinical Collection” (2021).
Results with a measured potency or affinity are listed apart.

Legend:
Staphylococcus aureus = settings: Concentration 20 uM; ASSAY_TEST Inhibition of Bacterial Growth; detection method Absorption (OD600); MEDIA CAMHB; plate type 384well; NBS; CORNING #3640; time 18 hr
Escherichia coli = settings: Concentration 20 uM; ASSAY_TEST Inhibition of Bacterial Growth; detection method Absorption (OD600); MEDIA CAMHB; plate type 384well; NBS; CORNING #3640; time 18 hr

| SMILES | Inhibition (Staphylococcus aureus) | Inhibition (Escherichia coli) |
| --- | --- | --- |
| COCCOC(=O)C1=C(C)NC(C)=C(C(=O)OC(C)C)C1c1cccc([N+](=O)[O-])c1 (configuration not stated) [NIMODIPINE] | 7.57% | 4.2% |
| Cl.NC12CC3CC(CC(C3)C1)C2 [AMANTADINE HYDROCHLORIDE] | 17.85% | -0.07% |
| Nc1c2c(nc3c1CCC3)CCCC2 [IPIDACRINE] | 16.52% | 5.57% |
| COc1c2occc2cc2ccc(=O)oc12 [METHOXSALEN] | 13.34% | -6.11% |
| OCc1cccnc1 [NICOTINYL ALCOHOL] | 10.46% | 0.45% |
| CCC1(c2ccccc2)C(=O)NCNC1=O [PRIMIDONE] | 13.4% | 3.86% |
| C[C@@H]1C[C@H]2[C@@H]3CCC4=CC(=O)C=C[C@]4(C)[C@@]3(F)[C@@H](O)C[C@]2(C)[C@H]1C(=O)CO [DESOXIMETASONE] | 0.95% | 7.14% |
| COc1ccccc1OCCNCC(O)COc1cccc2[nH]c3ccccc3c12 (configuration not stated) [CARVEDILOL] | 10.39% | 6.44% |
| Nc1nc(=O)c2nc(CNc3ccc(C(=O)N[C@@H](CCC(=O)O)C(=O)O)cc3)cnc2[nH]1 [FOLIC ACID] | 10.57% | -0.13% |
| COc1ccccc1N1CCN(CCCNc2cc(=O)n(C)c(=O)n2C)CC1.Cl [URAPIDIL HYDROCHLORIDE] | 12.2% | 0.81% |
| CCN(CC)C(=O)[C@]1(c2ccccc2)C[C@@H]1CN.Cl [1R,2S-MILNACIPRAN HYDROCHLORIDE] | 5.25% | 4.64% |
